Screens deposited in PubChem by National Center for Advancing Translational Sciences (NCATS).
Shown are actives, neighbours in structure and some others; about 8% of the full set was active somewhere.
Marburg entry inh = blocks Marburg virus binding to or entry into cells; Marburg virus pseudotyped entry inhibition, cell reporter; AID 540276; Potency, µM (series often up to 37.8 µM), without a hit: at the highest dose activity change, negative = inhibition, most hits filed as inhibitors; 300,000 tested, 1.8% active; calls by dose curve; tested in HEK293 cells; also: potency is read from the fitted curve at half-maximal effect; % is scaled to controls: 0 for no effect and ±100 for the full control effect
FMDV inh = antivirals against foot and mouth disease virus. FMDV antiviral cell-based qHTS. Potency, µM (highest dose often 57.9 µM), for inactives: at the highest dose activity change, negative = inhibition, most hits filed as inhibitors. 410,000 tested, 1.2% active; calls by dose curve; tested in HEK293T cells; also: read-out not given here; potency is read from the fitted curve at half-maximal effect; % is scaled to controls: 0 for no effect and ±100 for the full control effect; nearly all actives have a fitted effect of over 45% in size
SARS PLP yeast = blocks SARS-CoV papain-like protease in a yeast assay. S. cerevisiae expressing SARS-CoV PLpro, growth rescue. Potency, µM (highest dose often 32.9 µM), without a hit: top-dose activity, positive = growth rescue, hits mostly activators. 330,000 tested, 0.19% active; calls by dose curve; also: potency is read from the fitted curve at half-maximal effect; 0% is about no effect; nearly all actives have a fitted effect of over 55% in size
HCV inh = blocks hepatitis C virus; Huh7.5.1 HCVcc-Cre infection, luciferase reporter, 44 h; Potency, µM (doses to about 41.8 µM), for inactives: at the highest dose activity change, negative = inhibition, hits mostly inhibitors; AID 651820; 340,000 tested, 3.4% active; active = well fitted inhibition curve with a large enough effect; inconclusive = small, poorly fitted or top-dose-only effect, or another doubt; inactive = no such curve, though single readings can be large or run the other way; also: potency is read from the fitted curve at half-maximal effect; % is scaled to controls: 0 for no effect and ±100 for the full control effect
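Luciferase read-out (15 sec integration) after a 15 min room-temperature substrate step quantifies HCVcc-Cre infection. Cells, 1,000 per well, had compound added 4 h post-plating, then virus at ~0.5 moi, and were cultured 44 h.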
HCMV inh = blocks human cytomegalovirus replication; 410,000 tested, 4.5% active; activity change, negative = inhibition, % at 57.5 µM; AID 1259415; HFF cells, HCMV-luciferase reporter, 72 h; stronger effect = lower value; in the data active = activity change below about -60%; inconclusive = no clear call, values can overlap the other calls; inactive = above about -39%; also: % is scaled to controls: 0 for no effect and ±100 for the full control effect
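HFF cells seeded 16 h at 37C, treated with compounds, infected with luciferase-reporter HCMV at MOI 1 PFU/cell; luciferase read at 72 h post infection, normalized to buffer-only and Salinomycin controls.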
LASV entry inh = blocks Lassa virus binding to or entry into cells | Lassa virus pseudotype entry inhibition, cell reporter | Potency, µM (series often up to 37.9 µM), for the others: at the top dose activity change, negative = inhibition, actives largely listed as inhibitors | 300,000 tested, 1.2% active | AID 540256; calls by dose curve; tested in HEK293 cells; also: potency is read from the fitted curve at half-maximal effect; % is scaled to controls: 0 for no effect and ±100 for the full control effect; nearly all actives have a fitted effect of over 50% in size
* = called active by the depositor; ? = inconclusive; nt = no result given; [ ] = dose if it differs, or a comment.

SMILES	Marburg entry inh	FMDV inh	SARS PLP yeast	HCV inh	HCMV inh	LASV entry inh
CCOC(=O)c1ccc(N2Cc3ccccc3C2=NC(=O)c2cccs2)cc1	?	8.2%	18.5%	2.4%	-20.9	10µM*
CC(C)(C)C(=O)Cn1ncc(Cl)c(Cl)c1=O	nt	?	1.3%	?	-100.1*	nt
COc1ccc(COc2ccccc2C(=O)NCc2ccccc2)cc1F	?	?	3.4%	10µM*	-69.2*	?
Cc1ccc(S(=O)(=O)CC(=O)Nc2nc3c(C)cc(C)cc3s2)cc1	nt	-1.8%	nt	nt	?	-1.8%[46.1 µM]
CCc1ccc(S(=O)(=O)c2cn(C)c3cc(N4CCC(C)CC4)c(F)cc3c2=O)cc1	nt	-16.0%	nt	nt	10.3	24.2%[46.1 µM]
CCc1ccc(NC(=O)c2cnn(-c3c(C)cccc3C)c2C2CCNCC2)cc1	nt	-14.9%	nt	nt	?	-2.3%[46.1 µM]
C/C(=C\c1ccc(N)cc1)c1nc2ccccc2[nH]1	nt	46.8%	-0.6%	-17.5%	2.2	nt
CCc1nc(SCCO)c2oc3ccccc3c2n1	14.0%	-22.7%	6.8%	10µM*	35.6	16.2%
COc1ccc(CCN2C(=S)NC3CC2(C)Oc2ccc([N+](=O)[O-])cc23)cc1OC (stereo not drawn)	?	25.1µM*	5.6%	4.47µM*	-7.1	?
CNc1nc(Nc2ccc(C)cc2C)c2sccc2n1	nt	?	nt	nt	-62.5*	nt
CCC1CCCCN1c1nc2c(C=O)c(C)nn2c2ccccc12 (stereo not drawn)	?	-23.4%	-15.8%	10µM*	-64.3*	?
COc1ccc(N=C2C(=O)N3c4c(cccc42)C(C)=CC3(C)C)cc1	?	?	-21.8%	?	-62.6*	2.5%
CCc1ccccc1NC(=O)CCCSc1nc(-c2ccco2)cc(C(F)(F)F)n1	?	-6.8%	nt	nt	-9.5	9.3%[46.1 µM]
COc1cccc(OCc2nnc(-c3cccs3)o2)c1	nt	nt	-4.1%	nt	-77.3*	nt
N#Cc1c(-c2ccccc2)c(C#N)c2nc3ccccc3n2c1N	?	?	5.1%	?	-2.9	-9.7%
CC(=O)Nc1c(Br)cc2c(c1Br)Cc1cc(Br)ccc1-2	?	2.6%	nt	?	17.1	-19.8%
O=C1NC(Cc2ccc(O)cc2)c2nc3cc(F)c(F)cc3c(=O)n2-c2cc3ccccc3cc21 (stereo not drawn)	nt	?	nt	nt	-19.0	nt
COc1ccc2oc(-c3ccc(C)c(NC(=O)c4ccc5c(c4)OCCO5)c3)nc2c1	23.4%[46.1 µM]	36.6%	nt	nt	122.3	12.2%[46.1 µM]
CCOC(=O)N1CCc2c(sc3c2c(=O)n(CCc2ccccc2)c(=O)n3Cc2c(F)cccc2Cl)C1	-13.8%[46.1 µM]	0.0%	nt	nt	-6.9	12.4%[46.1 µM]
O=C(NCCCN1CCOCC1)c1onc(CSc2ccccc2)c1C(=O)NCCCN1CCOCC1	nt	-0.9%	nt	2.3%	-67.5*	nt
Cc1ccc(CS(=O)(=O)c2ncc(Cl)c(C(=O)Nc3nc4ccc(F)cc4s3)n2)cc1	-8.4%[46.1 µM]	?	nt	nt	-93.3*	?
COc1ccc(C(=O)Nc2ccccc2C(=O)NC(C(=O)NCc2ccco2)C(C)C)cc1 (stereo not drawn)	26.8%	-6.4%	-0.1%	-20.4%	-19.5	-8.6%
Cc1oc(-c2ccccc2NC(=O)C2CCCO2)nc1CNC(=O)c1cc(F)c(F)cc1F (stereo not drawn)	nt	-6.2%	nt	nt	nt	nt
CC(=O)Nc1ncc(Cc2cccc(Cl)c2)s1	?	-0.5%	-6.0%	-16.8%	-33.2	-16.6%[46.1 µM]
COc1cc(Cn2c(=O)oc3ccc(C)cc32)ccc1OC(C)C	17.8%	?	19.8%	1.12µM*	12.3	2.9%
Cn1c(SCC2CCCO2)nnc1C1CCN(Cc2ccco2)CC1 (stereo not drawn)	nt	-1.7%	nt	nt	nt	nt
O=C1CCC[C@H]2[C@@H](Cc3ccccc3)[C@@H](NS(=O)(=O)c3ccc4ccccc4c3)CC[C@]23CCCN13	nt	nt	nt	nt	2.9	nt
CC(=O)NC(=S)Nc1ccc(S(=O)(=O)N(C)Cc2ccccc2)cc1	-6.0%[46.1 µM]	22.4µM*	0.7%	-23.1%	-16.9	2.7%
Cc1c(CCCl)c(Cl)n2c(nc3ccccc32)c1C#N	5.01µM*	3.55µM*	nt	?	-98.7*	11.2µM*
